PubChem BioAssay AID1159580 (chemical genetic matrix, 2015)
“And” between values parts separate entries of the source, which are not always exact repeats. Equal values may be shown once. The campaign covered roughly 5,500 compounds. About 2,000 (36%) were called active. Not shown: some 18% with an inconclusive outcome. No stated cut-off is given here; in the data, active means normalized growth mostly below about 0.91 (no sharp cut-off); inconclusive means no clear call, values can overlap the other calls; inactive means mostly above about 0.92. Some of the results follow.

Test: chemical genetic growth profiling, strain panel (AID 1159580);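 further: tested at 20 µM; growth read once vehicle control cultures reached saturation at 30 °C; 1 = growth at the plate median or of vehicle wells; lower values mean less growth of the strain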
Settings: growth OD

Measured: normalized growth

O=C(O)CCCc1ccc(N(CCCl)CCCl)cc1
inactive: S. cerevisiae deletion strains, locus YKL009W, strain mrt4, hits give low values 0.92 | S. cerevisiae deletion strains, locus YKL068W, hits give low values 0.973 | S. cerevisiae deletion strains, locus YKL085W, strain MDH1 (second series), hits give low values 0.942 | S. cerevisiae deletion strains, locus YKL085W, strain MDH1, hits give low values 0.942 | S. cerevisiae deletion strains, locus YKL160W, strain elf1, hits give low values 0.927 | S. cerevisiae deletion strains, locus YKR001C, strain vps1, hits give low values 0.985 | S. cerevisiae deletion strains, locus YKR026C, strain gcn3, hits give low values 0.971 | S. cerevisiae deletion strains, locus YKR091W, strain srl3, hits give low values 0.962 | S. cerevisiae deletion strains, locus YLL001W, strain dnm1, hits give low values 1.01 | S. cerevisiae deletion strains, locus YLL026W, hits give low values 0.984 | S. cerevisiae deletion strains, locus YLL041C, strain sdh2, hits give low values 0.963 | S. cerevisiae deletion strains, locus YLR027C, strain aat2, hits give low values 0.949 | S. cerevisiae deletion strains, locus YLR039C, strain RIC1, hits give low values 0.974 | S. cerevisiae deletion strains, locus YLR058C, strain SHM2, hits give low values 0.977 | S. cerevisiae deletion strains, locus YLR102C, strain apc9, hits give low values 0.987 | S. cerevisiae deletion strains, locus YLR221C, strain rsa3, hits give low values 1.03 | S. cerevisiae deletion strains, locus YLR258W, strain gsy2, hits give low values 0.96 | S. cerevisiae deletion strains, locus YLR262C, strain YPT6 (second series), hits give low values 0.987 | S. cerevisiae deletion strains, locus YLR262C, strain YPT6, hits give low values 0.915 | S. cerevisiae deletion strains, locus YLR268W, strain sec22, hits give low values 0.981 | S. cerevisiae deletion strains, locus YLR320W, strain mms22, hits give low values 0.993 | S. cerevisiae deletion strains, locus YLR330W, strain CHS5, hits give low values 0.985 | S. cerevisiae deletion strains, locus YLR342W, strain FKS1 (second series), hits give low values 0.96 | S. cerevisiae deletion strains, locus YLR342W, strain FKS1, hits give low values 0.99 | S. cerevisiae deletion strains, locus YLR357W, strain rsc2, hits give low values 0.948 | S. cerevisiae deletion strains, locus YLR370C, strain arc18, hits give low values 0.959 | S. cerevisiae deletion strains, locus YLR371W, strain rom2, hits give low values 0.992 | S. cerevisiae deletion strains, locus YLR384C, strain iki3, hits give low values 0.979 | S. cerevisiae deletion strains, locus YLR418C, strain cdc73, hits give low values 1.03 | S. cerevisiae deletion strains, locus YML016C, strain PPZ1, hits give low values 0.984 | S. cerevisiae deletion strains, locus YML032C, strain rad52, hits give low values 0.944 | S. cerevisiae deletion strains, locus YML120C, strain ndi1, hits give low values 0.987 | S. cerevisiae deletion strains, locus YML124C, strain tub3, hits give low values 0.989 | S. cerevisiae deletion strains, locus YMR058W, strain fet3, hits give low values 0.979 | S. cerevisiae deletion strains, locus YMR078C, strain ctf18, hits give low values 0.972 | S. cerevisiae deletion strains, locus YMR125W, strain sto1, hits give low values 0.945 | S. cerevisiae deletion strains, locus YMR129W, hits give low values 0.969 | S. cerevisiae deletion strains, locus YMR205C, strain PFK2, hits give low values 0.992 | S. cerevisiae deletion strains, locus YMR223W, strain ubp8, hits give low values 1.01 | S. cerevisiae deletion strains, locus YMR231W, strain pep5, hits give low values 0.981 | S. cerevisiae deletion strains, locus YMR307W, strain GAS1, hits give low values 0.922 and 0.985 | S. cerevisiae deletion strains, locus YNL067W, strain RPL9B, hits give low values 1.02 | S. cerevisiae deletion strains, locus YNL071W, strain lat1, hits give low values 0.964 | S. cerevisiae deletion strains, locus YNL153C, strain GIM3, hits give low values 1.01 | S. cerevisiae deletion strains, locus YNL175C, strain NOP13, hits give low values 1.04 | S. cerevisiae deletion strains, locus YNL183C, strain NPR1, hits give low values 0.908 | S. cerevisiae deletion strains, locus YNL197C, strain WHI3, hits give low values 0.989 | S. cerevisiae deletion strains, locus YNL209W, strain ssb2, hits give low values 0.976 | S. cerevisiae deletion strains, locus YNL224C, strain SQS1, hits give low values 1 | S. cerevisiae deletion strains, locus YNL233W, strain BNI4, hits give low values 1.03 | S. cerevisiae deletion strains, locus YNL271C, strain bni1, hits give low values 0.967 | S. cerevisiae deletion strains, locus YNL307C, strain MCK1, hits give low values 0.983 | S. cerevisiae deletion strains, locus YNL322C, strain KRE1 (second series), hits give low values 0.943 | S. cerevisiae deletion strains, locus YNR049C, strain mso1, hits give low values 0.959 | S. cerevisiae deletion strains, locus YNR052C, strain pop2, hits give low values 0.985 | S. cerevisiae deletion strains, locus YOL006C, strain TOP1, hits give low values 1.11 | S. cerevisiae deletion strains, locus YOL012C, strain htz1 1.27 | S. cerevisiae deletion strains, locus YOL147C, strain pex11, hits give low values 0.99 | S. cerevisiae deletion strains, locus YOR001W, strain rrp6, hits give low values 1.03 | S. cerevisiae deletion strains, locus YOR061W, strain CKA2, hits give low values 0.969 | S. cerevisiae deletion strains, locus YOR069W, strain VPS5, hits give low values 0.975 | S. cerevisiae deletion strains, locus YOR070C, strain gyp1, hits give low values 0.984 | S. cerevisiae deletion strains, locus YOR080W, strain dia2, hits give low values 0.963 | S. cerevisiae deletion strains, locus YOR083W, strain WHI5 (second series), hits give low values 0.99 | S. cerevisiae deletion strains, locus YOR083W, strain WHI5, hits give low values 0.94 | S. cerevisiae deletion strains, locus YOR106W, strain vam3, hits give low values 0.918 | S. cerevisiae deletion strains, locus YOR136W, strain idh2, hits give low values 0.987 | S. cerevisiae deletion strains, locus YOR144C, strain elg1, hits give low values 0.987 | S. cerevisiae deletion strains, locus YOR184W, strain ser1, hits give low values 0.976 | S. cerevisiae deletion strains, locus YOR265W, strain rbl2, hits give low values 0.969 | S. cerevisiae deletion strains, locus YOR270C, strain vph1, hits give low values 0.986 | S. cerevisiae deletion strains, locus YOR290C, strain snf2, hits give low values 0.935 | S. cerevisiae deletion strains, locus YOR316C, strain cot1, hits give low values 0.976 | S. cerevisiae deletion strains, locus YPL051W, strain arl3, hits give low values 0.997 | S. cerevisiae deletion strains, locus YPL055C, strain LGE1, hits give low values 0.992 | S. cerevisiae deletion strains, locus YPL078C, strain atp4, hits give low values 0.952 | S. cerevisiae deletion strains, locus YPL106C, strain sse1, hits give low values 0.899 | S. cerevisiae deletion strains, locus YPL240C, strain hsp82, hits give low values 0.988 | S. cerevisiae deletion strains, locus YPL241C, strain CIN2, hits give low values 0.997 | S. cerevisiae deletion strains, locus YPL256C, strain CLN2, hits give low values 0.857 | S. cerevisiae deletion strains, locus YPR119W, strain clb2, hits give low values 0.985 | S. cerevisiae deletion strains, locus YPR141C, strain kar3, hits give low values 0.99 | S. cerevisiae deletion strains, locus YPR163C, strain tif3, hits give low values 0.984 | S. cerevisiae deletion strains, locus YPR167C, strain met16, hits give low values 0.994 | S. cerevisiae deletion strains, strain wtn01, hits give low values 0.993 | S. cerevisiae strains, strain wild type, hits give low values 0.984
active: S. cerevisiae deletion strains, locus YLR113W, strain HOG1, hits give low values 0.838 | S. cerevisiae deletion strains, locus YNL248C, strain rpa49, hits give low values 0.882 | S. cerevisiae deletion strains, locus YNL250W, strain rad50, hits give low values 0.819 | S. cerevisiae deletion strains, locus YNL298W, strain CLA4, hits give low values 0.896 | S. cerevisiae deletion strains, locus YOR231W, strain MKK1, hits give low values 0.84
